Structures can show the parent of a compound that is named as a salt.
Test system: RIVA
Assay: growth inhibition by drug alone (1 - RLU/untreated control) (fraction); higher = stronger inhibition
Settings: 177Lu-lilotomab satetraxetan 0 ug/ml
Procedure: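 RIVA (RI-1) ABC-DLBCL cells were pretreated or not for 18 h with 0.5 ug/ml 177Lu-lilotomab satetraxetan (600 MBq/mg), washed and seeded (3000 cells/well) on 384-well plates pre-printed with the Selleck Cambridge Cancer Compound library. Viability was read by RealTime-Glo luminescence on days 3-6 after seeding. Effect = 1 - RLU/mean RLU of the 48 untreated no-drug control wells per plate; Bliss score = (M-E)/(1-Fa).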

Row | Compound | growth inhibition by drug alone (10 nM, time (day): 3) | growth inhibition by drug alone (10 nM, time (day): 4) | growth inhibition by drug alone (10 nM, time (day): 5) | growth inhibition by drug alone (10 nM, time (day): 6) | growth inhibition by drug alone (100 nM, time (day): 3) | growth inhibition by drug alone (100 nM, time (day): 4) | growth inhibition by drug alone (100 nM, time (day): 5) | growth inhibition by drug alone (100 nM, time (day): 6)
1 | Cc1ccc(NC(=O)c2cccc(C(C)(C)C#N)c2)cc1Nc1ccc2ncn(C)c(=O)c2c1 | -0.0415 | -0.0437 | -0.0355 | -0.0473 | -0.346 | -0.245 | -0.279 | -0.339
2 | C#Cc1cccc(Nc2ncnc3cc(OCCOC)c(OCCOC)cc23)c1 [Erlotinib HCl] | 0.349 | 0.233 | 0.131 | -0.221 | 0.656 | 0.642 | 0.6 | 0.46
3 | Nc1ccc(C(=O)Nc2cccc(-c3nc(N4CCOCC4)c4oc5ncccc5c4n3)c2)cn1 | -0.00332 | -0.02 | -0.0954 | -0.385 | 0.0916 | 0.0201 | 0.0261 | -0.0381
4 | C=CCn1c(=O)c2cnc(Nc3ccc(N4CCN(C)CC4)cc3)nc2n1-c1cccc(C(C)(C)O)n1 | -0.0778 | -0.0715 | -0.175 | -0.482 | -0.508 | -0.354 | -0.45 | -0.813
5 | CC[C@@H]1/C=C(\C)C[C@H](C)C[C@H](OC)[C@H]2O[C@@](O)(C(=O)C(=O)N3CCCC[C@H]3C(=O)O[C@H](/C(C)=C/[C@@H]3CC[C@H](Cl)[C@H](OC)C3)[C@H](C)[C@@H](O)CC1=O)[C@H](C)C[C@@H]2OC [Pimecrolimus] | 0.339 | 0.267 | 0.276 | 0.279 | 0.691 | 0.549 | 0.534 | 0.477
